Compounds without any hit were thinned out: in the full panel of roughly 83,000, 20% have a hit.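 Interpretation: 100, growth as untreated; towards 0, rising growth inhibition; 0, no net growth; 0 to -100, cell death. Compounds scoring below 10 were considered active.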 Unmarked numbers belong to inactive results. Activity calls are given as the source filed them.
Legend:
Test in all cases: NCI-60 one-dose screen, 48 h (100 = growth as untreated, 0 = no growth, -100 = all killed)
Details in all cases: 10 µM unless noted
T-47D breast = tested on: T-47D breast
BT-549 breast = tested on: BT-549 breast
SW-620 colon = tested on: SW-620 colon
MCF7 breast = tested on: MCF7 breast
HCT-116 colon = tested on: HCT-116 colon
HCC-2998 colon = tested on: HCC-2998 colon
KM12 colon = tested on: KM12 colon
MDA-MB-468 breast = tested on: MDA-MB-468 breast
MDA-MB-435 melanoma = tested on: MDA-MB-435 melanoma

Row | Compound | growth (T-47D breast) | growth (BT-549 breast) | growth (SW-620 colon) | growth (MCF7 breast) | growth (HCT-116 colon) | growth (HCC-2998 colon) | growth (KM12 colon) | growth (MDA-MB-468 breast) | growth (MDA-MB-435 melanoma)
1 | C#CCOc1cc(N(CC)CC)ccc1C(C(=O)NC(C)(C)C)N(C(=O)C1CCc2cc(F)ccc2O1)c1ccc(F)cc1 (stereo unspecified) | 40.3% | 50.9% | 58.6% | 20.2% | 27.1% | 71.9% | 25.7% | 33.2% | 
2 | CC(=O)NNc1ccc2nnc(-c3ccccc3)n2n1 | 105% |  | 90.6% | 94.8% | 107% | 100% | 104% | 101% | 103%
3 | CNC(=O)c1cc(Oc2ccc3nc(NC(=O)Nc4cccc(OC(F)(F)F)c4)sc3c2)ccn1 | 47.4% | 0.174% (active) |  | 39.2% | 17.2% | 46.8% | 53.1% | 1.5% (active) | 
4 | CSc1ccc(C(=O)Nc2ccc3nn(/C(C#N)=C/c4ccccn4)nc3c2)cc1 | -26% (active) | -90.1% (active) |  | -78.6% (active) | -93.8% (active) | -99.8% (active) | -43.6% (active) | -90.7% (active) | 
5 | COCOc1ccc2c(=O)c(C)c(C(=O)N[C@@H](Cc3ccccc3)C(O)C(=O)NCCc3ccc(OC)cc3)oc2c1 (stereo partly specified) | 97.1% | 122% | 114% | 103% | 104% | 125% | 108% | 95.2% | 
6 | Cc1cc(=O)oc2cc(OCCCCOc3ccc(/C=C/C(=O)Nc4ccccc4N)cc3)ccc12 | 31.4% | -23.9% (active) | 71.9% | 18.6% | 45.6% | 89% | 31.2% | 34.2% | 
7 | N#Cc1ccc(/C=N/NC(=O)c2[nH]c3ccc(Br)cc3c2-c2ccccc2)o1 | 23.8% | -7.06% (active) |  | 7.95% (active) |  | -30.9% (active) | 6.36% (active) | -13.6% (active) | 
8 | CCCCSc1nc(Nc2ccc(C(C)=O)cc2)c(C#N)c(-c2ccc(OC)cc2)n1 | 64.3% | 75.3% | 63.2% | 65.4% | 32.5% | 98.4% | 95.3% | 67.5% | 
9 | CC(=O)Nc1cccc(Nc2nc(N[C@H]3CCCc4ccccc43)c3ccccc3n2)c1 | 102% | 131% |  | 95.6% | 108% | 117% | 101% | 101% | 
10 | O=C(/C=C/c1cccc(OCc2ccc(F)cc2)c1)c1nc2ccccc2[nH]1 | 22.1% | 16% |  | 3.5% (active) | -24.9% (active) | 26.6% | 13.6% | 8.37% (active) | 
11 | COc1cc(CNC(=O)/C=C/c2ccc3c(c2)OCO3)ccc1OCc1cn(-c2ccc([N+](=O)[O-])cc2)nn1 | 65.5% | 71.9% |  | 81.8% | 85.3% | 104% | 100% | 72.4% | 
12 | CC1CCCCN1CCCNC(=O)N/C(N)=N/c1nc2ccccc2s1 (stereo unspecified) | 57.2% | 55.6% |  | -9.89% (active) | 16.8% | 47.1% | 48.2% | 11.2% | 
13 | CC(C)CSc1nc(NCCc2c[nH]c3ccccc23)c(C#N)c(-c2ccc(Cl)cc2)n1 | 31.7% | 83.5% | 24.9% | 16.4% | 19.5% | 52.3% | 35.1% | 53.9% | 
14 | Cc1ccc(-c2nc(C#N)c(S(=O)(=O)N3CCN(S(=O)(=O)c4ccccc4)CC3)o2)cc1 | -1.54% (active) | -19% (active) | -86.9% (active) | -30.6% (active) |  | 56.2% | 77.4% | -49.3% (active) | 
15 | Cc1c(C(=O)NNC(=O)c2ccc(Cl)cc2)nnn1-c1ccc(Br)cc1 | 93% | 96.5% |  | 84.3% | 89.5% | 105% | 104% | 95.6% | 
16 | Cc1cc(C)n(-c2ccc3nnc(-c4ccccc4)n3n2)n1 | 95.5% |  | 103% | 89.9% | 106% | 103% | 97.4% |  | 106%
17 | CN1CCc2c(sc3ncnc(N/N=C/c4ccc(Cl)cc4Cl)c23)C1 | 76.9% | -40.2% (active) |  | 3.77% (active) |  | 24.1% | 24.8% | -67.5% (active) | 
18 | COc1ccc(C(=O)/C=C/c2cccc3ccccc23)cc1S(N)(=O)=O | -2.6% (active) |  | -16.1% (active) | -60.3% (active) | -91.9% (active) | -70.2% (active) | -61.2% (active) | -55.7% (active) | 5.32% (active)
19 | COc1ccc(-c2ccnc(SCc3cc4ccccc4[nH]c3=O)n2)cc1 | 70.2% | 29.7% | 35.1% |  | 31% | 59.6% | 57.3% | 6.26% (active) | 
20 | CC12CC[C@@H]3[C@]4(C)COC(c5cn[nH]c5-c5ccc(Cl)cc5)O[C@@H]4CC[C@@]3(C)[C@@H]1CC(C1=CCOC1=O)O2 (stereo partly specified) | 6.42% (active) | 5.38% (active) | 49.4% |  | 25.1% | 58% | 31.9% | 0.753% (active) | 
21 | COC1=C[C@]23CCC(=O)N2CCc2cc4c(cc2[C@@H]3[C@@H]1OC(=O)[C@H](C)O)OCO4 | 42.4% | 2.51% (active) | 13.6% | -5.57% (active) | 1.88% (active) | -29.9% (active) | 18.9% | -17% (active) | 
22 | N/N=C(\N)c1c(N)nc(=S)[nH]c1-c1ccc(Cl)cc1Cl | 92.6% | 100% | 106% | 95.6% | 113% | 103% | 105% | 110% | 
23 | C=C1CC[C@@H]2[C@]3(C)COC(c4cn[nH]c4-c4ccc(C)cc4)O[C@@H]3CC[C@@]2(C)[C@@H]1C/C=C1/C(=O)OCC1O (stereo partly specified) | 39.4% | -30.5% (active) |  | 8.74% (active) | -68.5% (active) | 2.89% (active) | 39.3% | -49.3% (active) | 
24 | COc1ccc2[nH]cc(-c3nnc(N)nc3-c3c[nH]c4ncc(Br)cc34)c2c1 | 53.8% | 93% | 88.8% | 62.2% | 75.2% | 110% | 91.4% | 79.9% | 
25 | O=C1Nc2ccc([N+](=O)[O-])cc2C1=Nc1ccccc1 | 84.1% |  | 102% | 85.4% | 106% | 112% | 105% | 109% | 111%
26 | C(=C\c1cc(/C=C/c2ccccc2)c2ccccc2n1)/c1ccccc1 | 78.3% | 126% |  | 37.3% | 17.3% | 101% | 95.6% | 107% | 
27 | COc1ccc(C(=O)/C=C/c2c(F)cccc2Cl)cc1S(N)(=O)=O | -5.64% (active) |  | 4.6% (active) | -4.58% (active) | -89.6% (active) | -46.2% (active) | -41.1% (active) |  | 6.73% (active)
28 | CC(=O)OC[C@@]1(C)C2CC[C@]3(C)C(CC=C4C5CC(C)(C)CC[C@]5(C(=O)Nc5ccc(Br)cc5)CC[C@]43C)[C@@]2(C)C[C@@H](OC(C)=O)[C@@H]1OC(C)=O (stereo partly specified) | 16.5% | 43.7% | 39.9% | 28.2% |  | 38% | 46.4% | 4.65% (active) | 
29 | CCCCn1c(O)c(N=Nc2nc(-c3cc4ccccc4oc3=O)cs2)c2cc(Br)ccc21 | 107% | 132% | 114% | 89.8% | 107% | 111% | 114% | 113% | 
30 | NS(=O)(=O)c1ccc(-n2cc(-c3cccc(NC(=O)c4cc(N5CCOCC5)cc(C(F)(F)F)c4)c3)nn2)cc1 | 47% |  | 105% | 72.9% | 87.2% | 88.1% | 79% | 69.4% | 85.9%

— PubChem BioAssay (NCI)
